From PubChem BioAssay (NCI) come the findings set out here.

SMILES strings stand for the structures. Compounds without any hit were thinned out: in the full panel of roughly 83,000, 20% have a hit.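 How to read the values: 0–100, growth inhibition (40 = 60% inhibited); 0, no net growth; -100 to 0, cell death (-40 = 40% of starting cells died; -100 = all dead).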 Values without a mark were called inactive. Calls of active or inactive are those of the source. How the source made its calls: active means growth percent below 10; inactive means the rest.

Some test systems named below: NCI-H23 lung; NCI-H226 lung; NCI-H322M lung; HOP-62 NSCLC; NCI-H460 lung; HOP-92 NSCLC; NCI-H522 lung; A549/ATCC NSCLC; 786-0 renal; COLO 205 colon; DU-145 prostate; K-562 leukemia; MALME-3M melanoma; MDA-MB-231 breast; RXF 393 renal; SF-268 CNS; SF-295 CNS; SF-539 CNS; UACC-257 melanoma; M14 melanoma.
Test in all cases: NCI-60 one-dose screen, 48 h (100 = growth as untreated, 0 = no growth, -100 = all killed)
Details in all cases: 10 µM unless noted

With `O=C(Nc1cc(=O)[nH]c(=O)[nH]1)C(Cl)Cl`, the growth is 107% in the experiment with NCI-H23 lung; 102% in the experiment with NCI-H226 lung; 95.5% in the experiment with NCI-H322M lung; 106% in the experiment on HOP-62 NSCLC; 109% in the experiment on NCI-H460 lung; 98.8% in the experiment on HOP-92 NSCLC. Also, the growth is 90.3% in the experiment on NCI-H522 lung; 97.4% with A549/ATCC NSCLC; 107% in the experiment on 786-0 renal; 122% in the experiment on COLO 205 colon; 113% with DU-145 prostate; 99.2% in the experiment with K-562 leukemia. The growth in the experiment on MALME-3M melanoma is 96.7%; in the experiment with MDA-MB-231 breast, 102%; in the experiment on RXF 393 renal it was 106%; with SF-268 CNS, 99.9%; in the experiment with SF-295 CNS it was 105%; in the experiment on SF-539 CNS, 106%. In addition, the growth with UACC-257 melanoma is 96.5%; in the experiment with M14 melanoma, 106%.

Turning to `CN(C)[C@@H]1C(=O)C(C(N)=O)=C(O)[C@@]2(O)C(=O)C3=C(O)c4c(O)cc(CN5CCc6ccccc6C5)c(Cl)c4C[C@H]3C[C@@H]12`, the growth in the experiment with NCI-H23 lung was -73.8% (active); in the experiment on NCI-H226 lung, -70.8% (active); in the experiment on NCI-H322M lung it was -87.2% (active); in the experiment with HOP-62 NSCLC it was -85.4% (active); with NCI-H460 lung it was -68.7% (active); in the experiment on HOP-92 NSCLC, -82.8% (active). Moreover, the growth is -79.3% (active) in the experiment with NCI-H522 lung; -85.4% (active) in the experiment on A549/ATCC NSCLC; -83.8% (active) in the experiment on 786-0 renal; -78.3% (active) in the experiment with COLO 205 colon; -92.2% (active) with DU-145 prostate; -73.6% (active) with K-562 leukemia. Besides, the growth in the experiment with MALME-3M melanoma is -52.5% (active); with MDA-MB-231 breast, -74.4% (active); in the experiment on RXF 393 renal, -82.2% (active); with SF-268 CNS, -74.9% (active); with SF-295 CNS, -88.9% (active); in the experiment with SF-539 CNS, -84.6% (active). Moreover, the growth in the experiment with UACC-257 melanoma was -62% (active); in the experiment with M14 melanoma, -71.2% (active).

Take `CC(C)C[C@H](C(=O)O)N(C)C(=O)[C@@H]1CCCN1C(=O)[C@H](C)OC(=O)[C@H](CCC(N)=O)NC(=O)[C@@H]1CCC(=O)N1`: the growth in the experiment with NCI-H23 lung was 109%; with NCI-H226 lung, 101%; with NCI-H322M lung it was 98.5%; with HOP-62 NSCLC, 93.4%; in the experiment on NCI-H460 lung, 111%; in the experiment on HOP-92 NSCLC, 102%. Also, the growth in the experiment with NCI-H522 lung was 88.7%; in the experiment on A549/ATCC NSCLC it was 92.2%; in the experiment on 786-0 renal, 96.1%; in the experiment with COLO 205 colon, 99.3%; in the experiment with DU-145 prostate it was 106%; in the experiment on K-562 leukemia it was 93.2%. In addition, the growth is 109% in the experiment with MALME-3M melanoma; 108% in the experiment with MDA-MB-231 breast; 135% with RXF 393 renal; 97.4% with SF-268 CNS; 93.7% in the experiment with SF-295 CNS; 97.7% in the experiment with SF-539 CNS. For the same compound, the growth with UACC-257 melanoma is 95.2%; with M14 melanoma, 99.9%.

As to `COc1ccc2nc(-c3ccc(Cl)cc3)cc(-c3nnc(SCC(=O)Nc4ccc(/C(C)=N\O)cc4)o3)c2c1`, the growth is 2.74% (active) in the experiment on NCI-H23 lung; 22.8% with NCI-H226 lung; 57.4% in the experiment on NCI-H322M lung; 60% in the experiment with HOP-62 NSCLC; -31.2% (active) in the experiment on NCI-H460 lung; 19.1% in the experiment on HOP-92 NSCLC. Moreover, the growth with NCI-H522 lung is 9.31% (active); in the experiment on A549/ATCC NSCLC it was -9.66% (active); in the experiment on 786-0 renal, 25.9%; with COLO 205 colon it was 56.1%; with DU-145 prostate, 25.9%; in the experiment on K-562 leukemia it was 15.9%. Moreover, the growth is 15.1% with MALME-3M melanoma; 39.7% in the experiment with MDA-MB-231 breast; 39.7% in the experiment on RXF 393 renal; 33.1% in the experiment on SF-268 CNS; 43% in the experiment on SF-295 CNS; 68.4% in the experiment with SF-539 CNS. Besides, the growth in the experiment with UACC-257 melanoma was 44.4%; in the experiment with M14 melanoma it was 30.3%.

Consider `O=c1c2ccccc2oc2ccc(OCCCCCCN3CCCCCC3)cc12`, for which the growth in the experiment on NCI-H23 lung is 39.2%; in the experiment with NCI-H226 lung, 74.1%; in the experiment with NCI-H322M lung, 74.3%; in the experiment on HOP-62 NSCLC, 74.1%; with NCI-H460 lung, 35%; with HOP-92 NSCLC, 74.6%. Besides, the growth with NCI-H522 lung is 46%; with A549/ATCC NSCLC, 40.4%; with 786-0 renal it was 27.1%; with COLO 205 colon, -5.01% (active); in the experiment with DU-145 prostate, 65.6%; with K-562 leukemia, 2.32% (active). The growth with MALME-3M melanoma was -47.2% (active); with MDA-MB-231 breast, 43.7%; in the experiment on RXF 393 renal it was 36.8%; with SF-268 CNS, 61.7%; with SF-295 CNS it was 38.9%; in the experiment with SF-539 CNS, 54.9%. The growth was 2.49% (active) in the experiment on UACC-257 melanoma and -32% (active) with M14 melanoma.

As to `C#CCN(CCCOc1ccc(Cl)cc1Cl)CCCSC(=O)CCCCCN1/C(=C\C=C2/CCCC(/C=C/C3=[N+](CCCCCC(=O)[O-])c4ccccc4C3(C)C)=C2Cl)C(C)(C)c2ccccc21`, the growth in the experiment with NCI-H23 lung was 45.3%; in the experiment with NCI-H226 lung, -10.9% (active); in the experiment with NCI-H322M lung, 83.7%; with HOP-62 NSCLC it was 30.7%; with NCI-H460 lung, 11.8%; in the experiment on HOP-92 NSCLC, 13.7%. For the same compound, the growth in the experiment with NCI-H522 lung was -10.3% (active); in the experiment with A549/ATCC NSCLC it was 66%; in the experiment on 786-0 renal, 25.4%; in the experiment on COLO 205 colon, 32.8%; with DU-145 prostate it was 47%; with K-562 leukemia it was 0.955% (active). In addition, the growth is -56.2% (active) with MALME-3M melanoma; -6.25% (active) in the experiment with MDA-MB-231 breast; -45.2% (active) with RXF 393 renal; 7.44% (active) with SF-268 CNS; 53.3% in the experiment with SF-295 CNS; -50.2% (active) in the experiment with SF-539 CNS. Further, the growth in the experiment with UACC-257 melanoma was 30.8%; in the experiment with M14 melanoma it was 49.7%.

For `COCCOCCOCc1n(Cc2ccc3ccccc3c2)c2ccccc2[n+]1Cc1ccc2ccccc2c1`, the growth is 5.56% (active) in the experiment with NCI-H23 lung; 17.2% with NCI-H226 lung; 40.5% with NCI-H322M lung; 17.2% in the experiment with HOP-62 NSCLC; 10.3% in the experiment on NCI-H460 lung; -32.1% (active) in the experiment on HOP-92 NSCLC. In addition, the growth is -16.6% (active) in the experiment with NCI-H522 lung; 33.1% in the experiment with A549/ATCC NSCLC; 23.6% in the experiment with 786-0 renal; -60.7% (active) in the experiment with COLO 205 colon; 32.7% with DU-145 prostate; 11% with K-562 leukemia. The growth in the experiment on MALME-3M melanoma was -18.1% (active); with MDA-MB-231 breast it was -1.76% (active); in the experiment on RXF 393 renal, 21.1%; in the experiment on SF-268 CNS, 17.9%; with SF-295 CNS, 13.1%; in the experiment on SF-539 CNS it was 37.2%. The growth in the experiment with UACC-257 melanoma was -13.1% (active); with M14 melanoma it was 6.95% (active).
